Only some compounds are listed: those with a hit (about 6.6% of all), similar ones and a draw of the others.
GDH-TPI counter – GDH-TPI coupling enzyme inhibitors, primary screen, artefact control for M. tuberculosis FBA inhibitor project, biochemical, absorbance, full deck; GDH-TPI coupled enzyme counterscreen, NADH absorbance; inhibition, % at 4.8 µM; actives 1.2% (n = 360,000); in the data active = inhibition above about 30%;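 note: 0% = DMSO wells and 100% = wells lacking the enzyme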
BoNT F protease – BoNT/F light chain protease inhibitors, primary screen, biochemical, flow cytometry, MLPCN library. inhibition, % at 10 µM. Multiplex microsphere protease cleavage assay. actives 0.22% (n = 360,000); in the data active = inhibition above about 35%, passing the limit was not always enough; inconclusive = no clear call, values can overlap the other calls; note: plate controls were buffer without enzyme for full effect and enzyme alone for no effect
BoNT-A LC inh2 – BoNT/A light chain protease inhibitors, primary screen, biochemical, flow cytometry, MLPCN library; multiplex microsphere protease substrate cleavage; Botulinum neurotoxin type A light chain protease (Clostridium botulinum A str. ATCC 3502); AID 588499, 2011; inhibition, % at 10 µM; actives 0.17% (n = 360,000); note: plate controls were buffer without enzyme for full effect and enzyme alone for no effect
Bead autofluor – compound fluorescence in toxin protease inhibitor counterscreen; actives 3.1% (n = 360,000); compound autofluorescence counterscreen, microsphere flow cytometry; hits give high values; AID 624483; fluorescence intensity (no concentration beside the values); in the data active = fluorescence intensity above about 16000; inconclusive = no clear call, values can overlap the other calls
Anthrax LF prot – Bacillus anthracis LF protease inhibitors, primary screen, biochemical, multiplex microsphere, MLPCN library | inhibition, % at 10 µM | actives 0.12% (n = 360,000) | multiplex microsphere protease cleavage assay; note: plate controls were buffer without enzyme for full effect and enzyme alone for no effect
FBA Mtb inh – Mtb FBA enzyme inhibitors, primary screen, biochemical, fluorescence, strain H37Rv; Fructose-bisphosphate aldolase (Mycobacterium tuberculosis (strain ATCC 25618 / H37Rv)), …; purified M. tuberculosis FBA, fluorescence read-out; inhibition, % at 1 µM; actives 2.3% (n = 360,000); AID 588726, 2011; in the data active = inhibition above about 27%;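 note: 0% = vehicle and 100% = reference inhibitor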
An asterisk follows results filed as active; ? = inconclusive; · = not tested or not shown; + = active, no number. Cut-off read from the data, not from the text of the source, unless noted: active = inhibition above about 30%; inconclusive = no clear call, values can overlap the other calls; inactive = below that.

SMILES | GDH-TPI counter | BoNT F protease | BoNT-A LC inh2 | Bead autofluor | Anthrax LF prot | FBA Mtb inh
Cc1ccc(-c2c(C#N)c(N)n(-c3ccccc3)c(=O)c2C#N)cc1 | 40* | -3 | 0 | 2741 | -2 | 5
O=S(=O)(NCCS(=O)(=O)N1CCN(c2ccc(F)cc2)CC1)c1ccc(F)cc1 | 15 | 0 | 0 | 3578 | -5 | 2
O=C(CCC(=O)N1CCN(S(=O)(=O)c2ccccc2)CC1)c1cccs1 | 12 | 4 | ? | 20748* | -1 | 1
CCC(c1nc2ccccc2c(=O)n1CCN1CCOCC1)N1C(=O)c2ccccc2C1=O (stereo not drawn) | -9 | -3 | -1 | 20159* | -4 | -1
O=S(=O)(c1cccc(NC(=S)Nc2ccc(Br)cc2Cl)c1)N1CCOCC1 | 12 | -16 | 0 | 3449 | -7 | 5
COc1ccc(NC(=O)N2CCC3(CC2)OCCO3)cc1 | -4 | 4 | 0 | 2716 | -2 | -2
O=c1cc(-c2ccccc2)nc2nc(-c3ccccc3)[nH]n12 | 5 | -31 | -2 | 4802 | -4 | 2
COc1ccc(C2=Nn3c(nnc3C3CCCCC3)SC2)cc1OC | 17 | -6 | -3 | 24718* | -2 | 1
Cn1c(=O)oc2cc(S(=O)(=O)NCCC(=O)NCCc3ccc(Cl)cc3)ccc21 | -9 | 1 | 2 | 19293* | -9 | 1
CC(=NCCC1=CCCCC1)c1c(O)n(C)c(=O)n(C)c1=O | 17 | 0 | 0 | 23048* | 1 | 1
COc1ccc(S(=O)(=O)N2CCN(CC(=O)NC(C)c3cccs3)CC2)cc1 (stereo not drawn) | 9 | -5 | -1 | 4185 | -3 | -1
CCOC(=O)c1c(C)n(C)c2ccc(OCC(O)CN(CC)CC)cc12 (stereo not drawn) | -19 | -12 | 0 | 5998 | 3 | 0
COc1ccccc1CNC(=O)C1CCN(C(=O)N(C)C)CC1 | 0 | 1 | 0 | 20518* | -2 | 2
O=C(NCCCNC(=O)c1ccc(Cl)cc1Cl)c1ccccn1 | -2 | 1 | -1 | 3610 | -6 | 0
Cn1c(=O)cc(OCCCC(=O)Nc2cccnc2)c2ccccc21 | -3 | -2 | -2 | 23694* | -2 | 1
CCOC(=O)/C(=C/c1c(C)n(C)c2ccc([N+](=O)[O-])cc12)C(C)=O | 31* | -17 | -2 | 2036 | -2 | -8
Oc1ccc2ccccc2c1/C=N/n1cnnc1 | 12 | 2 | 2 | 22040* | -2 | 0
CCOc1ccc(CCNC(=O)c2cccc(-n3cnnn3)c2)cc1OCC | -9 | 2 | 1 | 3593 | 3 | -4
COc1cccc2[nH]c3c(N4CCC(C)CC4)ncnc3c12 | 25 | -4 | 0 | 23249* | 0 | 19
CCc1cc(=O)oc2cc(OCC(=O)NCCCn3ccnc3)c(Cl)cc12 | 26 | 10 | 6 | ? | 8 | 5
C(=N\n1cnnc1)/c1cccn1-c1ccccc1 | 32* | -4 | -2 | 16775* | -2 | -4
CC(O)(CS(=O)(=O)c1ccccc1)C(=O)Nc1cccc(C(F)(F)F)c1 (stereo not drawn) | -11 | 0 | -1 | 21019* | 0 | 0
O=C(Nc1ccc(NC(=O)c2cccs2)cc1Cl)c1ccco1 | 3 | -8 | -2 | 3496 | 4 | 0
COc1ccc(/C=N/NC(=S)Nc2ccccc2[N+](=O)[O-])cc1O | 49* | -10 | 0 | 11023 | -1 | -9
C[C@@H](NC(=O)c1nc[nH]c1C(=O)NCC(=O)OCc1ccccc1)c1ccccc1 | -4 | -9 | 0 | 4156 | -5 | -2
SMILES | GDH-TPI counter | BoNT F protease | BoNT-A LC inh2 | Bead autofluor | Anthrax LF prot | FBA Mtb inh
O=C(COC(=O)c1ccccc1Cc1ccccc1)NC1CCS(=O)(=O)C1 (stereo not drawn) | 2 | -2 | 0 | 3984 | 0 | 3
CCNC(=O)c1c(C)[nH]c(C(=O)OCC)c1C | 11 | -7 | -6 | 24505* | -2 | -1
CCOc1cc(/C=C2\SC(=S)N(C(C(=O)O)c3ccccc3)C2=O)ccc1O (stereo not drawn) | 38* | -4 | 0 | 5387 | -4 | -18
COc1ccc(/C(O)=C2/C(=O)C(=O)N(Cc3cccnc3)C2c2ccncc2)cc1F (stereo not drawn) | 18 | -5 | 0 | 3798 | -2 | 0
Cc1ccc(NS(=O)(=O)c2ccc(Cl)c(NC(=S)NC(=O)C3CCCCC3)c2)cc1Cl | 5 | -3 | -1 | 2556 | 0 | -4
COC(=O)c1ccccc1S(=O)(=O)N1CCC(C(=O)NCc2ccccn2)CC1 | -12 | -3 | 0 | 3507 | -2 | 0
COC(=O)Nc1nc2ccccc2[nH]1 | 6 | -11 | 0 | 3413 | 3 | -2
COc1cccc(C2=CC(c3ccc(OC)c(OC)c3OC)n3nnnc3N2)c1 (stereo not drawn) | 4 | 1 | 0 | 3295 | 1 | 2
COc1cccc(NC(=O)NCc2ccccn2)c1 | 4 | · | · | · | · | -1
CC(CCc1ccccc1)C(=O)NO (stereo not drawn) | 1 | 2 | 0 | 23384* | 1 | 1
O=c1[nH]c(/C=C\c2cccc(Cl)c2)nc(O)c1[N+](=O)[O-] | 51* | 14 | 1 | 3612 | -4 | -3
Fc1ccc(-c2n[nH]c(=S)n2Cc2ccccc2)cc1 | 1 | -6 | -2 | 3091 | 2 | 3
CC(C)C(=O)C1=Cc2cc([N+](=O)[O-])ccc2OC1N1CCOCC1 (stereo not drawn) | 19 | ? | -4 | 3243 | -25 | 19
COc1ccc(OCc2n[nH]c(=S)n2Cc2ccco2)cc1 | -3 | 2 | 0 | 4673 | 3 | 3
Cc1ccccc1NC(=O)c1ccc(CSc2ncccn2)cc1 | 5 | 0 | 0 | 16598* | -2 | -2
Cc1nc2sc3c(NCc4ccco4)ncnc3c2c2c1COC(C)(C)C2 | -1 | 0 | -1 | 3020 | 5 | 5
Fc1ccc(CN2CCCCCCC2)cc1F | 10 | -3 | -2 | 16629* | -4 | -2
O=C(c1cc(-c2ccc3c(c2)OCO3)on1)N1CCOCC1 | 10 | -2 | ? | 23477* | -1 | -1
N#Cc1cc2c(nc1SCC(=O)NCc1ccc3c(c1)OCO3)CCCCC2 | -2 | 0 | 2 | 18758* | -1 | -1
COc1ccccc1NC(=O)c1cc2ccc(O)cc2o/c1=N\O | 13 | 2 | -1 | 3179 | -2 | 7
CCOC(=O)Cn1nc(-c2ccccc2)ccc1=O | 4 | -1 | -1 | 23084* | -3 | 3
Cc1ccc(C)c(Cn2nnc3c(=O)[nH]c(C4CCN(C(=O)c5ccco5)CC4)nc32)c1 | -6 | -2 | 0 | 3710 | -14 | 0
